17 compounds from PubChem BioAssay (NCI) can be followed below.

Among the test systems are SK-MEL-2 melanoma; SN12C renal; UO-31 renal; TK-10 renal; ACHN renal; CAKI-1 renal; A498 renal; CCRF-CEM leukemia; MOLT-4 leukemia.
What all share (assay): NCI-60 one-dose screen, 48 h (100 = growth as untreated, 0 = no growth, -100 = all killed)
Common to all, as to settings: 10 µM

Compounds without any hit were thinned out: in the full panel of roughly 83,000, 20% have a hit.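 Testing used 96-well plates and a 48-hour single-concentration exposure. Example: -40 means 40% of the starting cells died.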 Unmarked numbers belong to inactive results. The source made the active and inactive calls. How the source made its calls: active means growth percent below 10; inactive means the rest.

As for `CN(C)CCCN(Cc1ccccc1O)C(=S)Nc1ccc(Cl)cc1`, the growth is 112% in the test on SK-MEL-2 melanoma; 98.2% in the test on SN12C renal; 78.8% with UO-31 renal; 104% with TK-10 renal; 95% in the test on ACHN renal; 99.7% in the test on CAKI-1 renal. For the same compound, the growth was 77.5% with A498 renal, 109% with CCRF-CEM leukemia and 106% in the test with MOLT-4 leukemia.
On to `CCn1nc(-c2ccc(C(=O)OC)cc2)nc2c(=O)n(C)c(=O)nc1-2`, for which the growth with SK-MEL-2 melanoma is 96.6%; in the test on SN12C renal, 76.6%; in the test on UO-31 renal it was 49.9%; in the test on TK-10 renal, 85.7%; in the test with ACHN renal, -53.4% (active); in the test on CAKI-1 renal, 63.7%. Besides, the figures for the growth in the test with A498 renal, in the test on CCRF-CEM leukemia and in the test with MOLT-4 leukemia were 108%, 83.9% and 101%, respectively.
In the case of `CC1=CSC2=NC(c3ccc(Cl)c(Cl)c3)=CC(c3ccc(Cl)cc3)N12` (stereo not drawn), the growth in the test on SK-MEL-2 melanoma was -14.1% (active); in the test with SN12C renal, 13.7%; with UO-31 renal it was 7.9% (active); in the test with TK-10 renal it was 18.6%; in the test with ACHN renal it was 13.5%; in the test with CAKI-1 renal it was 5.28% (active). The growth in the test on A498 renal was -12% (active); in the test on CCRF-CEM leukemia it was 31.9%; in the test on MOLT-4 leukemia, 35.2%.
`CC1(C)CC(OCCCC[P+](c2ccccc2)(c2ccccc2)c2ccccc2)CC(C)(C)N1O`: the growth in the test with SK-MEL-2 melanoma is -23.4% (active); with SN12C renal it was 4.65% (active); with UO-31 renal it was -18.8% (active); with TK-10 renal it was -21.1% (active); in the test with ACHN renal, -8.25% (active); in the test with CAKI-1 renal it was -25.7% (active). The growth in the test on A498 renal is -5.35% (active); with CCRF-CEM leukemia it was -37.1% (active); in the test on MOLT-4 leukemia, 0.462% (active).
Regarding `COc1cc(OC)cc(-c2ccc(-c3ccc(C(=N)N)cn3)o2)c1`, the growth is -76.8% (active) in the test with SK-MEL-2 melanoma; -50.5% (active) in the test with SN12C renal; -33.9% (active) in the test on UO-31 renal; 0.358% (active) in the test on TK-10 renal; 1.34% (active) in the test on ACHN renal; 16.1% in the test on CAKI-1 renal. The growth with A498 renal was 44.1%; in the test with CCRF-CEM leukemia it was -25.6% (active); in the test with MOLT-4 leukemia, -41.9% (active).
For `COc1cc(C2CC(=O)Nc3c2c(C)nn3-c2nc3ccccc3[nH]2)cc(OC)c1O` (stereo not drawn), the growth is -7.45% (active) in the test with SK-MEL-2 melanoma; 81.2% with SN12C renal; 8.39% (active) with UO-31 renal; 37.2% in the test on TK-10 renal; 31.1% with ACHN renal; 78.9% in the test with CAKI-1 renal. Moreover, the growth in the test on A498 renal was 22.5%; with CCRF-CEM leukemia, 0.819% (active); with MOLT-4 leukemia it was -36% (active).
Take `CC(=O)OCC(COC(C)=O)(COC(C)=O)COC(C)=O`: the growth in the test on SK-MEL-2 melanoma is 101%; with SN12C renal, 108%; with UO-31 renal, 84.7%; with TK-10 renal, 108%; in the test on ACHN renal it was 110%; with CAKI-1 renal it was 103%. The growth is 73.4% in the test with A498 renal, 103% with CCRF-CEM leukemia and 93.5% in the test on MOLT-4 leukemia.
For the compound `COc1ccccc1S(=O)(=O)Nc1ccc2c(c1)CN(C)C(=O)N2`, the growth in the test on SK-MEL-2 melanoma is 47.6%; in the test on SN12C renal, 53.2%; with UO-31 renal, 10.2%; in the test on TK-10 renal it was 17.3%; in the test on ACHN renal, 34.7%; in the test on CAKI-1 renal it was 21.2%. In addition, the growth is -2.92% (active) in the test on A498 renal, 48.9% in the test on CCRF-CEM leukemia and 38.4% in the test with MOLT-4 leukemia.
Consider `C=C[C@]1(C)C=C2C(=O)[C@@]3(O)OC(=O)[C@@]4(CCCC(C)(C)[C@H]34)[C@@]2(O)CC1`, for which the growth in the test on SK-MEL-2 melanoma is -66.5% (active); in the test with SN12C renal, -66.5% (active); with UO-31 renal, -99.4% (active); in the test with TK-10 renal, -95.5% (active); in the test on ACHN renal, -100% (active); in the test with CAKI-1 renal, -90.6% (active). For the same compound, the growth in the test on A498 renal is -94.6% (active); in the test with CCRF-CEM leukemia, -31.5% (active); with MOLT-4 leukemia it was -13.6% (active).
Consider `O=[N+]([O-])c1cc2ncccc2c2ncccc12`, for which the growth is 84.9% in the test on SK-MEL-2 melanoma; 87.2% in the test on SN12C renal; 52.1% with UO-31 renal; 106% in the test with TK-10 renal; 65.3% with ACHN renal; 84.2% with CAKI-1 renal. In addition, the growth in the test on A498 renal is 111%; in the test with CCRF-CEM leukemia it was 74.9%; with MOLT-4 leukemia, 61.4%.
Regarding `COc1cc(C)c2sc3ccccc3c(=O)c2c1NCCN(C)C`, the growth is 121% in the test with SK-MEL-2 melanoma; 54.2% in the test on SN12C renal; 32% with UO-31 renal; 61.9% with TK-10 renal; 38.4% with ACHN renal; 39.7% in the test on CAKI-1 renal. The growth in the test on A498 renal is 55%; in the test on CCRF-CEM leukemia it was 22.6%; in the test with MOLT-4 leukemia, 1.59% (active).
Take `CCCCC(CC#N)(CCC)CCC`: the growth in the test on SK-MEL-2 melanoma is 102%; in the test with SN12C renal it was 106%; in the test with UO-31 renal, 90.6%; in the test with TK-10 renal it was 92.7%; with ACHN renal, 102%; in the test on CAKI-1 renal it was 90.3%. Moreover, the growth is 103% in the test with A498 renal, 94.7% in the test with CCRF-CEM leukemia and 97.5% in the test on MOLT-4 leukemia.
For `CCOc1cc(Br)c(C(C)NC(=O)c2cccc(OC)c2)cc1OCC` (stereo not drawn), the growth is 80.9% in the test on SK-MEL-2 melanoma; 78.8% with SN12C renal; 54.7% in the test with UO-31 renal; 77.8% in the test on TK-10 renal; 95.7% with ACHN renal; 81.6% in the test on CAKI-1 renal. Further, the growth with A498 renal is 54%; in the test on CCRF-CEM leukemia, 53.7%; in the test on MOLT-4 leukemia, 49.3%.
With `C=CCN1C(=O)/C(=C\c2ccc3c(c2)CCC3)SC1=S`, the growth with SK-MEL-2 melanoma was 94.6%; in the test with SN12C renal, 102%; with UO-31 renal it was 85.6%; in the test with TK-10 renal, 108%; in the test with ACHN renal, 97.1%; in the test on CAKI-1 renal it was 97.5%. Further, the results for the growth with A498 renal, with CCRF-CEM leukemia and in the test on MOLT-4 leukemia were 98.9%, 103% and 85.9%, respectively.
With `N=C(N)c1ccc(-c2ccc(-c3cccs3)s2)nc1`, the growth was 97.8% in the test with SK-MEL-2 melanoma; 60.9% with SN12C renal; 2.6% (active) in the test on UO-31 renal; 47.3% in the test with TK-10 renal; 56.7% in the test with ACHN renal; 34.2% with CAKI-1 renal. In addition, the growth in the test with A498 renal is -25.6% (active); in the test with CCRF-CEM leukemia it was 31.6%; in the test with MOLT-4 leukemia it was 17.3%.
Regarding `COc1ccc(C2CC(c3ccc(-c4ccccc4)cc3)=NN2c2ccc(S(N)(=O)=O)cc2)cc1` (stereo not drawn), the growth in the test on SK-MEL-2 melanoma is 90.3%; in the test with SN12C renal, 52.6%; in the test with UO-31 renal it was 50%; with TK-10 renal it was 65.4%; in the test on ACHN renal, 74.7%; in the test with CAKI-1 renal, 45.2%. The growth is 98% with A498 renal, 51.7% in the test with CCRF-CEM leukemia and 54.8% with MOLT-4 leukemia.
As for `Cc1nc2sccn2c1-c1csc(Nc2cccc(Cl)c2C)n1`, the growth with SK-MEL-2 melanoma is 43.8%; in the test on SN12C renal, 59.4%; in the test on UO-31 renal, 51.2%; in the test on TK-10 renal, 54.6%; with ACHN renal, 60.3%; with CAKI-1 renal, 51.4%. The figures for the growth in the test with A498 renal, in the test with CCRF-CEM leukemia and in the test with MOLT-4 leukemia were 36.1%, 47.1% and 40.2%, respectively.
